Source: PubChem BioAssay
Sampled rows, rich in hits. Any-hit rate of the full collection: about 17%.
HT1080 IDH1KD tx – qHTS for induction of synthetic lethality in tumor cells producing 2HG: qHTS for the HT-1080-IDH1KD cell line; HT-1080 IDH1 knockdown viability, ATP luminescence, 48 h; hit rate 2% among 360,000; Potency, µM (doses to about 46.1 µM), inactives show at the highest dose activity, negative = toxicity, most hits filed as cytotoxic;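 further: 0% = DMSO wells and -100% = cell-free medium wells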
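Viability of IDH1-knockdown HT-1080 fibrosarcoma cells was assessed by CellTiter-Glo after 48 h at 37 °C with titrated compound; concentration-effect curves were classified by fit quality and response size.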
DT40 TDP1 CPT – qHTS for Inhibitors of human tyrosyl-DNA phosphodiesterase 1 (TDP1): qHTS in cells in presence of CPT; AID 686979, 2013; chicken DT40 Tdp1-/-;hTDP1 cells + 20 nM CPT, ATP luminescence, 48 h; Potency, µM (top dose mostly 46.2 µM), for the others: at the top dose activity change, negative = growth inhibition, usual class: inhibitors; hit rate 12% among 420,000; further: on the % scale 0 is the no-effect control and ±100 the full control effect; nearly all actives have a fitted effect of over 55% in size
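Chicken DT40 Tdp1-/- cells complemented with human TDP1, 400 cells/well, exposed to compounds plus 20 nM camptothecin for at least 48 h at 37 C; viability read as ATP content by CellTiter-Glo luminescence.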
TGFb inhibitor – qHTS for Inhibitors of TGF-b. hit rate 1.2% among 410,000. HepG2 CAGA-GFP TGF-b/SMAD3 reporter, GFP fluorescence, 18 h; TGF-beta stimulated, 500 pg/mL final. Potency, µM (highest dose often 46.1 µM), without a hit: at the top dose activity, negative = inhibition, usual class: inhibitors; further: on the % scale 0 is the no-effect control and ±100 the full control effect; nearly all actives have a fitted effect of over 65% in size
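GFP signal (ex488/em500-530) from TGF-beta-stimulated HEPG2 CAGA-GFP cells, 500 pg/mL final, 18 h at 37 degrees C in DMEM plus 1% FBS, normalized to unstimulated and DMSO-stimulated controls.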
HT1080NT lethal – qHTS for induction of synthetic lethality in tumor cells producing 2HG: qHTS for the HT-1080-NT fibrosarcoma cell line; hit rate 1.6% among 360,000; Potency, µM (doses to about 46.1 µM), inactives show top-dose activity, negative = less viability, actives largely listed as cytotoxic; HT-1080-NT fibrosarcoma viability, CellTiter-Glo ATP luminescence, 48 h; AID 686970, 2013;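 further: NT is the 2HG producing partner of a matched IDH1 knockdown line; 0% = DMSO-treated cells and -100% = media-only wells without cells; nearly all actives have a fitted effect of over 55% in size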
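Viability of the 2HG-overproducing fibrosarcoma line after 48 hours of compound exposure at 37 degrees C was determined by luminescence with CellTiter-Glo, and concentration-effect curves were then fitted and categorized.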
TDP1 cell noCPT – qHTS for Inhibitors of human tyrosyl-DNA phosphodiesterase 1 (TDP1): qHTS in cells in absence of CPT; hit rate 15% among 420,000; DT40 Tdp1-/- hTDP1 cells, no CPT, ATP luminescence, 48 h; Potency, µM (doses to about 46.2 µM), for the others: top-dose activity change, negative = growth inhibition, usual class: inhibitors; further: on the % scale 0 is the no-effect control and ±100 the full control effect; nearly all actives have a fitted effect of over 55% in size
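Growth kinetics read by CellTiter-Glo luminescence after ≥48 hr at 37 °C. Cells: DT40 Tdp1-/- stably carrying human TDP1, 400 per well, compound exposure in the absence of CPT (DMSO vehicle).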
HepG2 tox – qHTS for Inhibitors of TGF-b: Cytotox Counterscreen; HepG2 CAGA-GFP viability, ATP luminescence, 18 h; Potency, µM (series often up to 46.1 µM), without a hit: top-dose activity change, negative = cytotoxicity, actives largely listed as cytotoxic; hit rate 0.76% among 410,000
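HepG2 CAGA-GFP cells (1000/well, DMEM with 1% FBS) received compound, then TGF-beta at 500 pg/mL final, and were incubated 18 hours at 37 degrees C. Viability was read by CellTiter-Glo luminescence. Media-only wells were set as complete cell-killing and DMSO as no toxicity.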
The depositor's hits bear a star; [ ] = remark or other dose. The call rests on the fitted dose curve; in most records, active means well fitted curve in the direction sought with a large enough effect; inconclusive means small, poorly fitted or top-dose-only effect, or another doubt; inactive means no such curve, though single readings can be large; an effect the other way counts as inactive or inconclusive. Potency means the concentration at half of the fitted maximal effect.

How did Cc1ccc(Cn2c(=N)c(C(=O)NC3CCCCC3)cc3c(=O)n4ccccc4nc32)cc1 do in these assays?
HT1080 IDH1KD tx: 18.1%; DT40 TDP1 CPT: 5.8µM*; TGFb inhibitor: 1.0%; HT1080NT lethal: 10.8%; TDP1 cell noCPT: 6.51µM*; HepG2 tox: -3.8%

How did Cc1cc(C)n(Cc2ccc(NC(=O)c3ccc(COc4ccccc4Br)cc3)cc2)n1 do in these assays?
HT1080 IDH1KD tx: inconclusive; DT40 TDP1 CPT: 20.6µM*; TGFb inhibitor: 40.6%; HT1080NT lethal: inconclusive; TDP1 cell noCPT: 29.1µM*; HepG2 tox: -12.8%

How did Cc1cc(OCC(=O)NCC(C)C)cc(C)c1Br do in these assays?
HT1080 IDH1KD tx: 0.7%; DT40 TDP1 CPT: inconclusive; TGFb inhibitor: 1.5%; HT1080NT lethal: 5.7%; TDP1 cell noCPT: -21.5%; HepG2 tox: -31.2%

Results for CCCCCc1ccc(CC(=O)Nn2c(C)nc3ccccc3c2=O)cc1 ?
HT1080 IDH1KD tx: -20.7%; DT40 TDP1 CPT: inconclusive; TGFb inhibitor: inconclusive; HT1080NT lethal: inconclusive; TDP1 cell noCPT: -29.1%; HepG2 tox: -5.0%

What do the screens show for `COc1ccc(N2CCN(C(=O)C(=O)c3cccc([N+](=O)[O-])c3)CC2)cc1`?
HT1080 IDH1KD tx: 19.8%; DT40 TDP1 CPT: inconclusive; HT1080NT lethal: 20.2%; TDP1 cell noCPT: inconclusive

What do the screens show for `N#CC(c1ccc(Cl)cc1)c1ncc(C(F)(F)F)cc1Cl` (stereo unspecified)?
HT1080 IDH1KD tx: -1.7%; DT40 TDP1 CPT: -24.1%; TGFb inhibitor: 1.6%; HT1080NT lethal: 0.1%; TDP1 cell noCPT: -1.8%; HepG2 tox: -0.3%

What do the screens show for `Nc1ccn([C@@H]2O[C@H](CO)[C@@H](O)C2(F)F)c(=O)n1`?
DT40 TDP1 CPT: 0.0094µM*; TDP1 cell noCPT: 0.0094µM*

How did CN(C)CC/C=C1/c2ccc(F)cc2Sc2ccc(Cl)cc21 do in these assays?
HT1080 IDH1KD tx: 18.4µM*; DT40 TDP1 CPT: inconclusive; TGFb inhibitor: inconclusive; HT1080NT lethal: 20.6µM*; TDP1 cell noCPT: 16.4µM*; HepG2 tox: 15.8µM*

Results for Cc1ccsc1CCN1C(=O)N(c2ccc(F)cc2)C(=O)C1CC(=O)Nc1ccccc1 (stereo unspecified) ?
DT40 TDP1 CPT: inconclusive; TGFb inhibitor: -22.5%; TDP1 cell noCPT: 23.1µM*; HepG2 tox: -6.5%

Results for C/C(=N/NC(=O)c1ccncc1)c1ccc(NC(=O)c2ccccc2)cc1 ?
HT1080 IDH1KD tx: 14.5%; DT40 TDP1 CPT: -22.6%; TGFb inhibitor: 6.9%; HT1080NT lethal: 11.0%; TDP1 cell noCPT: -22.7%; HepG2 tox: 2.5%

How did Cn1c2c(c(=O)n(C)c1=O)C(c1ccc(Br)cc1)C(C#N)=C(N)N2 (stereo unspecified) do in these assays?
HT1080 IDH1KD tx: -3.4%; DT40 TDP1 CPT: inconclusive; TGFb inhibitor: 3.3%; HT1080NT lethal: -1.9%; TDP1 cell noCPT: 23.1µM*; HepG2 tox: -6.5%

How did COc1ccc(-c2nn(-c3ccccc3)cc2C(=O)NCCCn2ccnc2)cc1 do in these assays?
HT1080 IDH1KD tx: -2.8%; DT40 TDP1 CPT: inconclusive; TGFb inhibitor: 11.8%; HT1080NT lethal: -17.6%; TDP1 cell noCPT: -12.3%; HepG2 tox: -20.1%

How did CC1CCN(CC2C(=O)O[C@@H]3C[C@@]4(C)CCC[C@H](C)C4=C[C@H]23)CC(C)(C)C1 (stereo partly specified) do in these assays?
HT1080 IDH1KD tx: -4.1%; DT40 TDP1 CPT: inconclusive; TGFb inhibitor: 0.0%; HT1080NT lethal: -14.3%; TDP1 cell noCPT: 18.4µM*; HepG2 tox: -16.2%

Results for C#CCNc1nc(CC)nc2c1nnn2Cc1ccccc1F ?
HT1080 IDH1KD tx: -20.4%; DT40 TDP1 CPT: -19.8%; TGFb inhibitor: -10.2%; HT1080NT lethal: -27.2%; TDP1 cell noCPT: -21.6%; HepG2 tox: -3.9%

What do the screens show for `Cc1ccc(CNC(=O)CCC(=O)N2CC3CCCN3c3ccccc32)cc1` (stereo unspecified)?
DT40 TDP1 CPT: 5.17µM*; TGFb inhibitor: inconclusive; TDP1 cell noCPT: 18.4µM*; HepG2 tox: -8.6%

How did CNC(=O)c1sccc1SCc1c(Cl)cccc1Cl do in these assays?
HT1080 IDH1KD tx: -19.2%; DT40 TDP1 CPT: inconclusive; TGFb inhibitor: inconclusive; HT1080NT lethal: -3.8%; TDP1 cell noCPT: inconclusive; HepG2 tox: -17.2%

Results for Cc1cccc2sc(N(CCCN(C)C)C(=O)CN3C(=O)c4ccccc4C3=O)nc12 ?
HT1080 IDH1KD tx: 8.4%; DT40 TDP1 CPT: inconclusive; TGFb inhibitor: -16.9%; HT1080NT lethal: 8.5%; TDP1 cell noCPT: inconclusive; HepG2 tox: -39.5%

Results for CS(=O)(=O)N1CCC2(CCCN(C(=O)Nc3cccc(C#N)c3)C2)CC1 ?
DT40 TDP1 CPT: -0.5%; TDP1 cell noCPT: 0.3%

Results for CCc1c(C#N)c(SCc2c(C)noc2C)nc2c1C(=O)CC(C)(C)C2 ?
HT1080 IDH1KD tx: -12.2%; DT40 TDP1 CPT: 25.9µM*; TGFb inhibitor: inconclusive; HT1080NT lethal: -27.5%; TDP1 cell noCPT: inconclusive; HepG2 tox: 2.5%

What do the screens show for `COCCn1c(=O)c(-c2cccs2)nc2cnc(Oc3ccccc3)nc21`?
DT40 TDP1 CPT: inconclusive; TDP1 cell noCPT: -29.5%
